Screening data: PubChem, National Center for Advancing Translational Sciences (NCATS)
IL-1B inflam inh: inflammasome signaling inhibition, IL-1 beta readout; THP-1 LPS/ATP IL-1B secretion, AlphaLISA, 16 h; hits give low values; activity change, % at 57.5 µM; hit rate 4.7% among 360,000; in the data active means activity change below about -50%; inconclusive means mostly about -30% to -49%
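THP-1 cells pretreated 1 hr with compounds (up to 57.5 uM final), then stimulated with LPS (250 ng/mL final) plus ATP (1.25 mM final); secreted IL-1B measured by AlphaLISA after 16 hr, decreased signal indicating inhibition.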
HT1080NT lethal: kills 2HG-producing HT-1080-NT fibrosarcoma cells. HT-1080-NT fibrosarcoma viability, CellTiter-Glo ATP luminescence, 48 h. Potency, µM (titrated, usually from 46.1 µM), usual class: cytotoxic. hit rate 1.6% among 360,000;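 further: NT is the 2HG producing partner of a matched IDH1 knockdown line; nearly all actives have a fitted effect of over 55% in size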
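Read-out is CellTiter-Glo luminescence after 10 minutes at room temperature, following 48 hours' compound treatment of HT-1080-NT cells (750 cells/well, RPMI, 5% FBS, 37 degrees C).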
HT1080 IDH1KD tx: kills HT-1080 cells with IDH1 knockdown | HT-1080 IDH1 knockdown viability, ATP luminescence, 48 h | Potency, µM (top dose mostly 46.1 µM), hits mostly cytotoxic | hit rate 2% among 360,000 | AID 686971
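% activity derives from luminescence (CellTiter-Glo), normalised to DMSO and no-cell wells. HT-1080-IDH1KD cells, 750/well, had 48 h compound exposure at 37 °C.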
TDP1 cell noCPT: qHTS for Inhibitors of human tyrosyl-DNA phosphodiesterase 1 (TDP1): qHTS in cells in absence of CPT. DT40 Tdp1-/- hTDP1 cells, no CPT, ATP luminescence, 48 h. Potency, µM (titrated, usually from 46.2 µM), hits mostly inhibitors. hit rate 15% among 420,000; further: nearly all actives have a fitted effect of over 55% in size
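Seeded 400 DT40-hTDP1 cells/well (vehicle DMSO, no 20 nM CPT); pinned compounds; ≥48 hr at 37 °C; CellTiter-Glo luminescence as viability measure.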
TDP1 cell CPT: growth inhibition of DT40 Tdp1-/-;hTDP1 cells with camptothecin (screen for TDP1 inhibitors) | chicken DT40 Tdp1-/-;hTDP1 cells + 20 nM CPT, ATP luminescence, 48 h | Potency, µM (doses to about 46.2 µM), usual class: inhibitors | hit rate 12% among 420,000; further: nearly all actives have a fitted effect of over 55% in size
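Cell growth measured by CellTiter-Glo luminescence after a minimum 48 h, 37 C compound exposure with 20 nM CPT in Tdp1-knockout DT40 cells stably expressing hTDP1, seeded 400/well; qHTS titration format.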
Numbers stand for hits; [ ] = another dose, or the depositor's remark. Most compounds without a hit are left out; they make up all but 19% or so of the library. Unless noted, the call rests on the fitted dose curve; in most records, active means well fitted curve in the direction sought with a large enough effect; inconclusive means small, poorly fitted or top-dose-only effect, or another doubt; inactive means no such curve, though single readings can be large; an effect the other way counts as inactive or inconclusive.

Screening Cc1ccc2nc(SCC(=O)NCC3Cc4cc(-c5ncccc5C)ccc4O3)[nH]c2c1 (centres undefined) returned TDP1 cell noCPT inconclusive and TDP1 cell CPT inactive[9.04 µM].
Screening CC(CNC(=O)Cn1ccc2cc(S(=O)(=O)N3CCCCC3)ccc21)c1ccccc1 (centres undefined) returned TDP1 cell noCPT 21µM and TDP1 cell CPT inconclusive.
Screening CCc1nc2c(OCCC3CCCCC3)cccn2c1N(C)C(=O)c1ccc(C)cc1 returned IL-1B inflam inh -99, HT1080NT lethal inconclusive, HT1080 IDH1KD tx inconclusive, TDP1 cell noCPT 15µM and TDP1 cell CPT 15µM.
`Cc1ccc(Cl)cc1N1CCN(C(=O)Cn2ncc3c4ccccc4n(C)c3c2=O)CC1` gave TDP1 cell noCPT inactive and TDP1 cell CPT inactive.
Screening Cc1nn(Cc2c(F)c(F)c(F)c(F)c2F)c(C)c1NC(=O)c1ccnn1C returned IL-1B inflam inh inactive, HT1080NT lethal inactive, HT1080 IDH1KD tx inactive, TDP1 cell noCPT inactive and TDP1 cell CPT inactive.
Screening O=C1/C(=C\c2cccnc2)CCc2ccccc21 returned IL-1B inflam inh -111, HT1080NT lethal inconclusive, HT1080 IDH1KD tx inconclusive, TDP1 cell noCPT 18µM and TDP1 cell CPT 13µM.
`CN(CC(=O)NCc1ccc(Cl)cc1)S(=O)(=O)c1ccc2c(c1)c(=O)n(C)c(=O)n2C` gave TDP1 cell noCPT inactive and TDP1 cell CPT inactive.
For CC(C(=O)NC(=O)NC1CCCCC1)N1CCN(C(c2ccccc2)c2ccccc2)CC1 (centres undefined) the results were IL-1B inflam inh inactive, HT1080NT lethal inactive, HT1080 IDH1KD tx inactive, TDP1 cell noCPT 15µM and TDP1 cell CPT 23µM.
Cc1ccc(CC(=O)N(C)CC(=O)Nc2ccc(N3CCOCC3)cc2)cc1C was read as IL-1B inflam inh inactive, HT1080NT lethal inactive, HT1080 IDH1KD tx inactive, TDP1 cell noCPT inactive and TDP1 cell CPT 13µM.
O=C(c1ccncc1)N1CCC2(CCCN(c3ncccn3)C2)CC1 was read as TDP1 cell noCPT inactive and TDP1 cell CPT inactive.
For COc1cc2ncnc(NCc3ccc(C)o3)c2cc1OC the results were IL-1B inflam inh inactive, HT1080NT lethal inactive, HT1080 IDH1KD tx inactive, TDP1 cell noCPT 21µM and TDP1 cell CPT inconclusive.
For COc1ccc(C2c3ccc(O)cc3Oc3ncn4nc(-c5ccncc5)nc4c32)cc1OC (centres undefined) the results were IL-1B inflam inh -70.3, HT1080NT lethal inactive, HT1080 IDH1KD tx inactive, TDP1 cell noCPT 23.1µM and TDP1 cell CPT inconclusive.
Cc1c(C(=O)NCCC2=CCCCC2)sc2ncnc(N3CCCCC3C)c12 (centres undefined) was read as IL-1B inflam inh -80.4, HT1080NT lethal inactive, HT1080 IDH1KD tx inactive, TDP1 cell noCPT inactive and TDP1 cell CPT inconclusive.
Screening COc1ccc(Cl)cc1NC(=O)CN(C)C(=O)c1cc2ccccc2cc1O returned IL-1B inflam inh inactive, HT1080NT lethal inactive, HT1080 IDH1KD tx inactive, TDP1 cell noCPT inconclusive and TDP1 cell CPT inconclusive.
COc1ccc(NC(=O)COC(=O)c2ccc([N+](=O)[O-])o2)cc1Cl was read as IL-1B inflam inh inactive, HT1080NT lethal inactive, HT1080 IDH1KD tx inactive, TDP1 cell noCPT inactive and TDP1 cell CPT inactive.
Screening COc1ncc2nc(C)c(=O)n(CCC#N)c2n1 returned TDP1 cell noCPT inactive and TDP1 cell CPT inactive.
Screening CSc1nnc(C)c(=O)n1COC(=O)c1ccccc1 returned IL-1B inflam inh inactive, HT1080NT lethal inactive, HT1080 IDH1KD tx inactive, TDP1 cell noCPT inactive and TDP1 cell CPT inactive.
Screening COCCn1c(SCC(=O)Nc2cc(C)on2)nc2ccccc2c1=O returned IL-1B inflam inh inactive, HT1080NT lethal inactive, HT1080 IDH1KD tx inactive, TDP1 cell noCPT inconclusive and TDP1 cell CPT inactive.
For COc1ccc(S(=O)(=O)N2CCCC2CNC(=O)c2cccc(OC)c2)cc1 (centres undefined) the results were IL-1B inflam inh inactive, HT1080NT lethal inactive, HT1080 IDH1KD tx inactive, TDP1 cell noCPT inactive and TDP1 cell CPT inactive.
`CC(=O)Nc1ccc(NC(=O)c2ccc(COc3ccccc3Br)o2)cc1` gave IL-1B inflam inh inactive, HT1080NT lethal inactive, HT1080 IDH1KD tx inactive, TDP1 cell noCPT inactive and TDP1 cell CPT inactive.
`O=C(/C=C/c1ccccc1)Nc1cccc(C(=O)NCCCc2ccccc2)c1` gave IL-1B inflam inh inactive, HT1080NT lethal inactive, HT1080 IDH1KD tx inactive, TDP1 cell noCPT inconclusive and TDP1 cell CPT inconclusive.
CCOC(=O)C(Cc1ccccc1)C(=O)NCc1ccccc1 (centres undefined) was read as IL-1B inflam inh inactive, HT1080NT lethal inactive, HT1080 IDH1KD tx inactive, TDP1 cell noCPT inactive and TDP1 cell CPT inactive.
For O=C(c1cccnc1Cl)N(Cc1ccccc1)Cc1ccccc1 the results were IL-1B inflam inh -67, HT1080NT lethal inactive, HT1080 IDH1KD tx inactive, TDP1 cell noCPT 9.2µM and TDP1 cell CPT inconclusive.
CC12CCC(c3n[nH]c(=S)nc31)C2(C)C (centres undefined) was read as IL-1B inflam inh inactive, HT1080NT lethal inactive, HT1080 IDH1KD tx inactive, TDP1 cell noCPT inactive and TDP1 cell CPT inactive.
`CN(C)Cc1cn(CC[C@@H]2CC[C@@H](NC(=O)Nc3ccccc3F)[C@@H](CO)O2)nn1` gave IL-1B inflam inh inactive, HT1080NT lethal inactive, HT1080 IDH1KD tx inactive, TDP1 cell noCPT inactive and TDP1 cell CPT inactive.
For Cc1ccc(NC(=O)c2cc(S(=O)(=O)Nc3ccc(C)cc3)cs2)cc1 the results were IL-1B inflam inh -77.9, HT1080NT lethal inactive, HT1080 IDH1KD tx inactive, TDP1 cell noCPT 23.1µM and TDP1 cell CPT 23.1µM.
`COc1ccccc1NC(=O)c1ccccc1C(=O)Nc1ccccc1OC` gave IL-1B inflam inh -67, HT1080NT lethal inactive, HT1080 IDH1KD tx inactive, TDP1 cell noCPT inconclusive and TDP1 cell CPT inconclusive.
For COC(=O)[C@@]12CCCN1[C@H](c1ccc(-c3ccc(OC)cc3)cc1)[C@@H]1C(=O)N(C)C(=O)[C@@H]12 the results were IL-1B inflam inh inactive, HT1080NT lethal inactive, HT1080 IDH1KD tx inactive, TDP1 cell noCPT 21µM and TDP1 cell CPT 18µM.
O=C(Cn1ccc2cc(S(=O)(=O)N3CCCCCC3)ccc21)NCCc1ccc(Cl)cc1 was read as TDP1 cell noCPT 18.4µM and TDP1 cell CPT 16.4µM.
